Source: PubChem BioAssay (NCI)
About 79,000 compounds went through this panel and 15% of them were active in at least one assay; those are over-represented in the sample as a whole. Calls of active or inactive are those of the source. Rule as the data show it: active = growth inhibition above about 70%; inactive = the rest.

Key:
[1] = NCI Yeast Anticancer Drug Screen. Data for the rad52 strain (AID 147);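 also: 0% = growth of vehicle-treated control cultures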; conditions: S. cerevisiae rad52 mutant growth inhibition, hits give high values
Summary of the method: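 The repair-mutant yeast strain was incubated with compounds, then growth was read and inhibition derived relative to vehicle.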

[2] = NCI Yeast Anticancer Drug Screen. Data for the wt1 strain (AID 149);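 also: 0% = growth of vehicle-treated wt1 cultures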; conditions: S. cerevisiae wt1 strain (SPY 50644) growth inhibition, hits give high values
Summary of the method: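 Each compound is tested on wt1 yeast and the loss of growth versus vehicle gives the inhibition value.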

[3] = NCI Yeast Anticancer Drug Screen. Data for the rad50EPP+ strain (AID 151);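 also: 0% = growth of vehicle-treated control cultures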; conditions: S. cerevisiae rad50 mutant strain, hits give high values
Summary of the method: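 Vehicle-normalised growth inhibition; rad50EPP+ yeast strain, altered in DNA damage repair, compound-treated.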

[4] = NCI Yeast Anticancer Drug Screen. Data for the rad50 strain (AID 155);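 also: 0% = growth of vehicle-only cultures of the same strain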; conditions: S. cerevisiae rad50 strain growth inhibition, hits give high values
Summary of the method: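 Vehicle-treated cultures provide the reference for the growth inhibition reported for compound-exposed, repair-deficient yeast.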

[5] = NCI Yeast Anticancer Drug Screen. Data for the mec2-1 strain (AID 157); conditions: S. cerevisiae mec2-1 strain, hits give high values
Summary of the method: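 Mutant yeast (mec2-1) grown with compound; growth inhibition relative to vehicle control reported.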

[6] = NCI Yeast Anticancer Drug Screen. Data for the rad14 strain (AID 159);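 also: 0% = growth of vehicle-treated control cultures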; conditions: S. cerevisiae rad14 strain growth inhibition, hits give high values
Summary of the method: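 Inhibition of growth is reported for a repair-deficient yeast mutant following compound treatment, calculated relative to cultures that received vehicle.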

[7] = NCI Yeast Anticancer Drug Screen. Data for the sgs1 mgt1 strain (AID 161);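 also: 0% = growth of cultures given vehicle only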; conditions: S. cerevisiae sgs1 mgt1 strain, hits give high values
Summary of the method: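 Yeast cells carrying a defined DNA-repair defect were exposed to test compounds. Growth inhibition was measured relative to vehicle-treated controls.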

[8] = NCI Yeast Anticancer Drug Screen. Data for the CLN2oe strain (AID 163);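 also: 0% = growth of vehicle-only control cultures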; conditions: S. cerevisiae CLN2oe strain, hits give high values
Summary of the method: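 Compounds are applied to yeast harbouring a defined cell-cycle control change; reduced growth compared with vehicle-treated controls gives the value.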

[9] = NCI Yeast Anticancer Drug Screen. Data for the bub3 strain (AID 167); conditions: S. cerevisiae bub3 mutant strain, hits give high values
Summary of the method: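 Mutant yeast screening strain plus compound; vehicle-treated cultures serve as the 0% inhibition reference.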

[10] = NCI Yeast Anticancer Drug Screen. Data for the sgs1 strain (AID 173);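 also: 0% = growth of vehicle-only control cultures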; conditions: S. cerevisiae sgs1 mutant, hits give high values
Summary of the method: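 Each compound was added to cultures of the altered yeast strain. Growth was recorded, and inhibition was derived by comparison with vehicle controls.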

[11] = NCI Yeast Anticancer Drug Screen. Data for the mlh1 rad18 strain (AID 175); conditions: S. cerevisiae mlh1 rad18 strain growth inhibition, hits give high values
Summary of the method: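 Genetically defined yeast (DNA repair-deficient) exposed to compounds; growth inhibition determined relative to vehicle.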

[12] = NCI Yeast Anticancer Drug Screen. Data for the wt2 strain (AID 169); conditions: S. cerevisiae wt2 strain growth inhibition, hits give high values
Summary of the method: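 Against vehicle-treated controls, the growth of yeast exposed to each compound was compared, and the inhibition was recorded.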

[13] = NCI Yeast Anticancer Drug Screen. Data for the mlh1 strain (AID 171);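 also: 0% = growth of vehicle-treated control cultures of the same strain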; conditions: S. cerevisiae mlh1 strain growth inhibition, hits give high values
Summary of the method: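 Measured: yeast growth. Reference: vehicle-treated controls. Organism: strain with a defined alteration affecting DNA damage repair or cell cycle control, treated with compound.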

[14] = NCI Yeast Anticancer Drug Screen. Data for the rad18 strain (AID 177); conditions: S. cerevisiae rad18 mutant growth inhibition, hits give high values
Summary of the method: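 Vehicle-treated cultures served as the baseline for scoring compound-induced growth inhibition in DNA-repair-mutant yeast.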

[15] = at 5.0 µM (retest, dose inferred, filed as 0.5)
[16] = at 50.0 µM (retest, dose inferred, filed as 5.0)

Measured: growth inhibition

CN=C(N)N/N=C(\C)c1ccc2oc3ccc(/C(C)=N/NC(N)=NC)cc3c2c1
inactive: [1]; at 1.2 µM 11% | [1]; at 3.7 µM 28% | [2]; at 1.2 µM -8% | [2]; at 3.7 µM -21% | [2]; at 11.0 µM 11% | [3]; at 1.2 µM -17% | [3]; at 3.7 µM 23% | [4]; at 1.2 µM 34% | [4]; at 3.7 µM 64% | [5]; at 1.2 µM -11% | [5]; at 3.7 µM -9% | [5]; [15] 15% | [5]; at 11.0 µM 15% | [6]; at 1.2 µM 4% | [6]; at 3.7 µM -18% | [6]; at 11.0 µM 43% | [7]; [15] 56% | [8]; at 1.2 µM -66% | [8]; at 3.7 µM -74% | [8]; at 11.0 µM 20% | [9]; at 1.2 µM -14% | [9]; at 3.7 µM -24% | [9]; [15] 37% | [9]; at 11.0 µM 2% | [10]; at 1.2 µM -21% | [10]; at 3.7 µM -14% | [10]; at 11.0 µM 37% | [11]; [15] 54%
active: [1]; at 11.0 µM 88% | [1]; at 33.0 µM 98% | [1]; at 100.0 µM 98% | [2]; at 33.0 µM 98% | [2]; at 100.0 µM 98% | [3]; at 11.0 µM 70% | [3]; at 33.0 µM 96% | [3]; at 100.0 µM 98% | [4]; [15] 81% | [4]; at 11.0 µM 92% | [4]; at 33.0 µM 98% | [4]; [16] 98% | [4]; at 50.0 µM 90% | [4]; at 100.0 µM 98% | [5]; at 33.0 µM 98% | [5]; [16] 99% | [5]; at 50.0 µM 93.6% | [5]; at 100.0 µM 98% | [6]; at 33.0 µM 98% | [6]; at 100.0 µM 98% | [7]; [16] 99% | [7]; at 50.0 µM 90.4% | [8]; at 33.0 µM 97% | [8]; at 100.0 µM 98% | [9]; at 33.0 µM 97% | [9]; [16] 99% | [9]; at 50.0 µM 89.2% | [9]; at 100.0 µM 98% | [10]; at 33.0 µM 98% | [10]; at 100.0 µM 98% | [11]; [16] 98% | [11]; at 50.0 µM 87.5%

O=Nn1c2ccccc2c2cc([N+](=O)[O-])ccc21
inactive: [1]; at 1.2 µM -6% | [1]; at 3.7 µM 11% | [1]; at 11.0 µM 51% | [2]; at 1.2 µM -27% | [2]; at 3.7 µM -23% | [2]; at 11.0 µM -14% | [2]; at 33.0 µM 49% | [3]; at 1.2 µM 8% | [3]; at 3.7 µM 15% | [3]; at 11.0 µM 27% | [3]; at 33.0 µM 66% | [4]; at 1.2 µM 15% | [4]; at 3.7 µM 24% | [4]; [15] 47% | [4]; at 11.0 µM 53% | [5]; at 1.2 µM -16% | [5]; at 3.7 µM -1% | [5]; [15] 51% | [5]; at 11.0 µM 11% | [5]; at 33.0 µM 59% | [6]; at 1.2 µM -19% | [6]; at 3.7 µM -5% | [6]; at 11.0 µM 1% | [6]; at 33.0 µM 61% | [7]; [15] -26% | [7]; [16] 27% | [8]; at 1.2 µM -32% | [8]; at 3.7 µM -9% | [8]; at 11.0 µM -9% | [8]; at 33.0 µM 55% | [9]; at 1.2 µM 4% | [9]; at 3.7 µM 19% | [9]; [15] 19% | [9]; at 11.0 µM 55% | [12]; at 1.2 µM -28% | [12]; at 3.7 µM -22% | [12]; at 11.0 µM 8% | [12]; at 33.0 µM 59% | [13]; at 1.2 µM -35% | [13]; at 3.7 µM -29% | [13]; at 11.0 µM -3% | [13]; at 33.0 µM 48% | [10]; at 1.2 µM -8% | [10]; at 3.7 µM -14% | [10]; at 11.0 µM -1% | [10]; at 33.0 µM 65% | [11]; [15] 39% | [14]; at 1.2 µM -10% | [14]; at 3.7 µM -6% | [14]; at 11.0 µM 37%
active: [1]; at 33.0 µM 88% | [1]; at 100.0 µM 95% | [2]; at 100.0 µM 92% | [3]; at 100.0 µM 85% | [4]; at 33.0 µM 89% | [4]; [16] 92% | [4]; at 50.0 µM 81.9% | [4]; at 100.0 µM 93% | [5]; [16] 91% | [5]; at 50.0 µM 75.8% | [5]; at 100.0 µM 93% | [6]; at 100.0 µM 93% | [7]; at 50.0 µM 84.5% | [8]; at 100.0 µM 94% | [9]; at 33.0 µM 88% | [9]; [16] 71% | [9]; at 50.0 µM 84.8% | [9]; at 100.0 µM 96% | [12]; at 100.0 µM 91% | [13]; at 100.0 µM 89% | [10]; at 100.0 µM 92% | [11]; [16] 97% | [11]; at 50.0 µM 80% | [14]; at 33.0 µM 84% | [14]; at 100.0 µM 93%
